Measured values taken from PubChem BioAssay.
Calls of active or inactive are those of the source.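 The calls were made as follows, unless noted: active = inhibition at or above 50% at 10 µM; inactive = inhibition below 50%.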

Legend:
[1] = inhibitors of TNFa-induced NFkB p65 translocation, primary screen, imaging, HUVEC, MLSMR starter and 10KST1 sets (AID 438;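 active = inhibition above 20% together with a positive visual image hit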;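 also: compound added about 3h40 before a 20 min TNFalpha stimulation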;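 as to inhibition: signal is the nuclear over cytoplasmic p65 intensity ratio per well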); conditions: HUVEC TNFa-induced p65 nuclear translocation; cell count: measured here: nuclei count (cytotoxicity indicator), at 2.08 µM; inhibition: at 2 µM, stronger effect = higher value, 0% TNFa-plus-vehicle, 100% no-TNFa wells
[2] = inhibitors of mutant huntingtin aggregation, primary screen, imaging, exon1htt(103Q)mCFP cells, high-content imaging (AID 483;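 active = visual image review flags a hit and inhibition of aggregation exceeds 20%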;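 also: compound exposure lasted 3 days before fixation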;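 as to nuclei count: percent of the per-plate median nuclei count of sample wells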); conditions: exon1htt(103Q)mCFP cell line, aggregate imaging, at 2 µM; inhibition of aggregation: stronger effect = higher value; nuclei count: measured here: cell count, toxicity
[3] = inhibitors of E-selectin induction by TNFa, primary screen, imaging, HUVEC, immunofluorescence, MLSMR starter and 10KST1 sets (AID 487;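 active = visually confirmed hit in the image check and inhibition above 20%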;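 as to inhibition: signal is fraction of cell area covered by stained E-selectin grains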;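 as to nuclei count: 100% = median nuclei count of all wells on the same plate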); conditions: HUVEC TNFalpha-induced E-selectin immunofluorescence imaging, at 2 µM; inhibition: stronger effect = higher value; nuclei count: measured here: cell number, toxicity
[4] = biological target: Voltage-gated potassium channel subunit beta-2 (Rattus norvegicus) (UniProt P62483); assay: KvBeta enzyme negative modulators, primary screen, biochemical, NADPH fluorescence (AID 622;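 active = fluorescence slope higher than the sample average by over 3 SD, cut at about -0.22 in these data, passing the limit was not always enough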;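 also: slope of raw intensity against log time taken from 70 to 1610 s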); conditions: recombinant KvBeta, 4-cyanobenzaldehyde reduction, at 10 µM, stronger effect = higher value
[5] = biological target: Voltage-gated potassium channel subunit beta-2 (Rattus norvegicus) (UniProt P62483); assay: KvBeta positive modulators, primary screen, biochemical, NADPH fluorescence (AID 623;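 active = NADPH fluorescence slope more negative than the mean of all samples by about 3 SD, 99.7% confidence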;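 also: fluorescence intensity change per second fitted from 20 to 320 s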); conditions: Recombinant KvBeta, NADPH fluorescence decrease slope, 10 min; at 10 µM; stronger effect = lower value
[6] = biological target: Alpha-2C adrenergic receptor (Homo sapiens) (UniProt P18825); assay: modulators of alpha2C/GIRK thallium flux, primary screen, cell-based, HEK293 alpha2C/GIRK1/2 (AID 624;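 active = fluorescence slope after compound addition differing from the mean of all screened samples at 99.7% confidence, in either direction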;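 also: slope of fluorescence ratio to pre-addition baseline per second over 15 to 24 s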); conditions: thallium flux BTC fluorescence, at 10 µM, actives lie on both sides
[7] = inhibitors of Sendai virus-induced IRF3 signaling, primary screen, TLR/RLR signaling modifier project, cell-based, Sendai virus stimulus, luciferase, 10K MLSCN set (AID 602276); conditions: HEK293 RL24 IRF3 luciferase reporter, at 10 µM, stronger effect = higher value;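 also: firefly luciferase from ISG56 promoter only with Renilla not read in this screen; 0% = Sendai virus plus DMSO and 100% = medium plus DMSO without virus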
[8] = inhibitors of poly I:C-induced TLR3 signaling, primary screen, cell-based, poly I:C stimulus, luciferase, 10K MLSCN set (AID 602277;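 active = inhibition of the reporter signal at or above 50%; inactive = inhibition below 50%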); conditions: HEK293-TLR3 RL24 IRF3 luciferase reporter, at 10 µM, stronger effect = higher value

Voltage-gated potassium channel subunit beta-2 (Rattus norvegicus), sequence (P62483 whole entry, looked up): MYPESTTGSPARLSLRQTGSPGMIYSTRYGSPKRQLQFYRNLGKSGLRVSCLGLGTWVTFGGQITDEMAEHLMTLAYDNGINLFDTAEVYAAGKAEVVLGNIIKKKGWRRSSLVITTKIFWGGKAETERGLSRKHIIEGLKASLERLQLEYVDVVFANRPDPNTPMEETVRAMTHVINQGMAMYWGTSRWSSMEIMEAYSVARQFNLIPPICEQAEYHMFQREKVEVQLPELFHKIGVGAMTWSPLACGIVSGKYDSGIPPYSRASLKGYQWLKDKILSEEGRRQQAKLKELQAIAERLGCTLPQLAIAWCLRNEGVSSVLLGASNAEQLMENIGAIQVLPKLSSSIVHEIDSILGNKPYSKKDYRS
Alpha-2C adrenergic receptor (Homo sapiens), sequence (P18825 whole entry, looked up): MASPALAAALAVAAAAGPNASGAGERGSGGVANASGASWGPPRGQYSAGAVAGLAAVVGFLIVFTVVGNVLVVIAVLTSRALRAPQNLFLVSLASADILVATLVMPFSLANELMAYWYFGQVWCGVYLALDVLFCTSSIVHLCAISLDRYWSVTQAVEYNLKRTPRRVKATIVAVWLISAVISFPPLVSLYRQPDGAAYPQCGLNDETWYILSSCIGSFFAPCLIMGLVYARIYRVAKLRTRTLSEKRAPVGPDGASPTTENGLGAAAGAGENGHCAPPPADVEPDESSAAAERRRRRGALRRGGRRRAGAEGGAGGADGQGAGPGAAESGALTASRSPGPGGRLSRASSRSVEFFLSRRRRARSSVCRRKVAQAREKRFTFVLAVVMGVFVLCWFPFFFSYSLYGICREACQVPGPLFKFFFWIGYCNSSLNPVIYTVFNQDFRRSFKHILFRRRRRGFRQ

SMILES	cell count [1]	inhibition [1]	inhibition of aggregation [2]	nuclei count [2] [%]	inhibition [3]	nuclei count [3] [%]	fluorescence slope [4]	NADPH fluorescence slope [5]	slope [6]	inhibition [7]	inhibition [8]
Cc1cc(Cl)ccc1NC(=O)CSc1nnc(Cc2cccs2)n1Cc1ccco1	270	-4.3% (inactive)	27.5% (inactive)	74.6	-32.8% (inactive)	102	-0.494 (inactive)	-5e-05 (inactive)	0.00645 (inactive)	17.4% (inactive)	32.2% (inactive)
O=C(Oc1ccc(Cl)cc1N1C(=O)CCC1=O)c1ccco1	331	-4.2% (inactive)	-31.4% (inactive)	114	-182% (inactive)	134	-0.463 (inactive)	-1.4e-05 (inactive)	0.00607 (inactive)	7.34% (inactive)	31.5% (inactive)
Cc1cc(C)c2cc3c(ccn3C3OC[C@H](O)[C@H](O)[C@H]3O)cc2n1 (stereo partly drawn)	699	-21.8% (inactive)	-19.6% (inactive)	121	-106% (inactive)	95.9	-0.0157 (active)	-2.8e-05 (inactive)	0.002 (inactive)	15.4% (inactive)	27.3% (inactive)
Cc1ccc(Nc2nc(Oc3ccc(=O)[nH]n3)nc(N(C)C)n2)cc1	377	2.8% (inactive)	13.2% (inactive)	101	-65.6% (inactive)	111	-0.498 (inactive)	-4.2e-05 (inactive)	0.00563 (inactive)	8.86% (inactive)	11.8% (inactive)
COCc1nnc(NC(=O)c2ccc(NC(C)=O)cc2)s1	684	-12.6% (inactive)	-4.2% (inactive)	95.9	-22% (inactive)	93.1	-0.527 (inactive)	-3.7e-06 (inactive)	0.00454 (inactive)	-5.57% (inactive)	-14.7% (inactive)
CCOc1ccc(/C=N/n2cnnc2)cc1	442	-2.2% (inactive)	-4.7% (inactive)	89.4	17.6% (inactive)	117	-0.402 (inactive)	-9.1e-05 (inactive)	0.00521 (inactive)	8.22% (inactive)	20.1% (inactive)
Cc1c(C#N)c(N)c(C(=O)c2ccccc2)n1Cc1ccccc1	375	0% (inactive)	15.4% (inactive)	100	-38% (inactive)	117	-0.512 (inactive)	-1.4e-05 (inactive)	0.0107 (inactive)	-20.6% (inactive)	0.155% (inactive)
O=C(Oc1ccc2c(c1)CCC2)N1CCOCC1	360	5.5% (inactive)	6.4% (inactive)	88.2	21.8% (inactive)	81.4	-0.393 (inactive)	8.5e-06 (inactive)	0.00612 (inactive)	-63.8% (inactive)	-185% (inactive)
COc1ccc2c(c1)C1(Nc3ccccc3-c3nc4ccccc4n31)C(=O)N2 (stereo not drawn)	240	5.7% (inactive)	11.7% (inactive)	78	13.2% (inactive)	110	-0.493 (inactive)	-4.6e-05 (inactive)	0.00486 (inactive)	17.4% (inactive)	36.3% (inactive)
O=C(c1ccc(Br)o1)N(Cc1ccccc1)c1ccccn1	386	-5.9% (inactive)	13.3% (inactive)	102	5.4% (inactive)	107	-0.43 (inactive)	5.2e-05 (inactive)	0.00529 (inactive)	5.65% (inactive)	-0.317% (inactive)
CC1CCCN(C(=O)CN2CCN(C(=O)c3ccco3)CC2)C1 (stereo not drawn)	238	0.4% (inactive)	20.8% (inactive)	76	-18.8% (inactive)	152	-0.596 (inactive)	-6.2e-05 (inactive)	0.00367 (inactive)	7.97% (inactive)	14.7% (inactive)
CCCCn1c(SCC(=O)Nc2ccc(OC)cc2)nc2ccc(N3CCOCC3)cc2c1=O	508	-0.6% (inactive)	20.8% (inactive)	44.4	-3.4% (inactive)	103	-0.407 (inactive)	6.3e-06 (inactive)	0.00425 (inactive)	11.2% (inactive)	13.1% (inactive)
CCOc1cc(NC(=O)c2ccco2)c(OCC)cc1NC(=O)COc1ccccc1C	388	0% (inactive)	-11.9% (inactive)	107	-74.7% (inactive)	129	-0.00358 (active)	3.9e-06 (inactive)	0.00663 (inactive)	-1.87% (inactive)	-75.9% (inactive)
Clc1ccc(OCCCn2cncn2)cc1Cl	432	3.4% (inactive)	21.2% (inactive)	99.2	7.8% (inactive)	94.7	-0.523 (inactive)	5.3e-06 (inactive)	0.00702 (inactive)	10.6% (inactive)	-19.6% (inactive)
Cc1ccc(-c2nc3cc(N)ccc3o2)cc1	463	1.1% (inactive)	11.7% (inactive)	101	-58.1% (inactive)	115	-0.0326 (active)	-3.4e-05 (inactive)	0.00542 (inactive)	2.48% (inactive)	-58.1% (inactive)
CC(=O)N1CCN(S(=O)(=O)c2ccc(S(=O)(=O)NC3CC3)cc2)CC1	716	-8.1% (inactive)	0.7% (inactive)	99.7	33.9% (inactive)	112	-0.444 (inactive)	-2.2e-05 (inactive)	0.00506 (inactive)	18.5% (inactive)	18% (inactive)
CC(C)COc1ccc(C(=O)OCCN2CCOCC2)cc1	211	2.3% (inactive)	-8.6% (inactive)	108	-18.5% (inactive)	116	-0.636 (inactive)	1.1e-05 (inactive)	0.00666 (inactive)	-17.8% (inactive)	-15% (inactive)
CC(C)(C)NC(=O)CC(CC(=O)O)c1ccccc1 (stereo not drawn)	584	2.9% (inactive)	-4.2% (inactive)	85.7	-30.6% (inactive)	109	-0.539 (inactive)	-3.4e-05 (inactive)	0.008 (inactive)	12.7% (inactive)	37.3% (inactive)
CCOC(=O)C1CCN(c2c(NC3CCCCCCC3)c(=O)c2=O)CC1	897	2.8% (inactive)	-6.4% (inactive)	103	-53.1% (inactive)	118	-0.575 (inactive)	-4.2e-05 (inactive)	0.00631 (inactive)	9.6% (inactive)	32.7% (inactive)
COC(=O)C1=C(N)Oc2cc(C)n(Cc3ccncc3)c(=O)c2C1c1cccnc1 (stereo not drawn)	594	-13.5% (inactive)	0% (inactive)	87.4	10.9% (inactive)	104	-0.479 (inactive)	-7e-05 (inactive)	0.00483 (inactive)	12.8% (inactive)	14.1% (inactive)
Cc1ccc(NC(=O)CCC(=O)OCC(F)(F)C(F)F)cc1	551	-2.4% (inactive)	2% (inactive)	69.2	-2.3% (inactive)	91.8	-0.454 (inactive)	6.2e-06 (inactive)	0.00371 (inactive)	3.35% (inactive)	35.3% (inactive)
N#CC1=C(N)OC2=C(CCC/C2=C/c2ccoc2)C1c1ccoc1 (stereo not drawn)	413	-5.2% (inactive)	-17.9% (inactive)	113	-137% (inactive)	115	-0.313 (inactive)	-5.7e-05 (inactive)	0.00619 (inactive)	-7.37% (inactive)	-9.08% (inactive)
CCOC(=O)N1CCC(N2C(=O)c3ccccc3C2Nc2ccccc2C)CC1 (stereo not drawn)	568	5.8% (inactive)	-4% (inactive)	98.2	-22.5% (inactive)	106	-0.531 (inactive)	-3.2e-05 (inactive)	0.00624 (inactive)	3.88% (inactive)	36.9% (inactive)
Cc1ccc(Nc2cc(C)nc3ncnn23)c(Cl)c1	551	7.9% (inactive)	-2.9% (inactive)	69.8	-65.9% (inactive)	104	-0.491 (inactive)	4.8e-06 (inactive)	0.00625 (inactive)	6.25% (inactive)	18.4% (inactive)
CCn1cc(C(=O)NCCC2=CCCCC2)c(=O)c2cc(S(=O)(=O)N(C)C)ccc21	458	-6.1% (inactive)	38.5% (active)	79	-45.7% (inactive)	93.2	-0.563 (inactive)	-4.1e-05 (inactive)	0.00705 (inactive)	3.13% (inactive)	17.6% (inactive)
CCOc1ccccc1N1CCN(C(=O)c2ccncc2)CC1	428	-1.5% (inactive)	12.2% (inactive)	90.1	11.7% (inactive)	105	-0.421 (inactive)	-0.000112 (inactive)	0.00573 (inactive)	-5.17% (inactive)	15.5% (inactive)
COCCn1c(CN2CCN(c3ccccc3F)CC2)nc2c1c(=O)n(C)c(=O)n2C	609	-5.2% (inactive)	0.1% (inactive)	92.3	2.6% (inactive)	90.2	-0.61 (inactive)	-2.3e-05 (inactive)	0.00711 (inactive)	-11.5% (inactive)	-9.11% (inactive)
Cc1ccc2c(c1)-c1c(cnn1CC(=O)NC(C)CCc1ccco1)CO2 (stereo not drawn)	799	4.6% (inactive)	-8% (inactive)	119	-62.3% (inactive)	125	-0.577 (inactive)	-2e-05 (inactive)	0.00658 (inactive)	11.5% (inactive)	29.3% (inactive)
